Bioassay records as filed in PubChem.
CYP2C19 inhib: blockers of cytochrome P450 2C19 activity – biochemical, luminescence, ADME assay, primary screen. AID 778, 2007. CYP2C19 Supersomes, luciferin-H EGE luminescence, 30 min. actives 21% (n = 96,000). inhibition, % at 5 µM. P33261;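 active = CYP2C19 inhibition above a set limit at 5 µM in the primary screen, cut at about 50% in these data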
CYP2C19 activ: human CYP2C19 activators, primary screen, biochemical, luminescence. Cytochrome P450 2C19 (Homo sapiens), P33261. recombinant CYP2C19, luciferin-H EGE luminescence; stronger effect = higher value; 0 = fully inhibited enzyme, 1 = untreated enzyme. activation factor at 5 µM. 96,000 tested, under 10 active. AID 1025, 2008;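 active = activation factor of at least 2 at 5 µM in the primary screen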
CYP2C9 act: human CYP2C9 activators, primary screen, biochemical, luminescence; recombinant CYP2C9, luciferin-H conversion; stronger effect = higher value; factor 1 = untreated enzyme, 0 = blocked; AID 1024, 2008; actives 1.4% (n = 96,000); activation factor at 5 µM;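 active = activation factor of 2 or more for CYP2C9 at a 5 µM dose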
Target sequence (P11712 whole entry, looked up): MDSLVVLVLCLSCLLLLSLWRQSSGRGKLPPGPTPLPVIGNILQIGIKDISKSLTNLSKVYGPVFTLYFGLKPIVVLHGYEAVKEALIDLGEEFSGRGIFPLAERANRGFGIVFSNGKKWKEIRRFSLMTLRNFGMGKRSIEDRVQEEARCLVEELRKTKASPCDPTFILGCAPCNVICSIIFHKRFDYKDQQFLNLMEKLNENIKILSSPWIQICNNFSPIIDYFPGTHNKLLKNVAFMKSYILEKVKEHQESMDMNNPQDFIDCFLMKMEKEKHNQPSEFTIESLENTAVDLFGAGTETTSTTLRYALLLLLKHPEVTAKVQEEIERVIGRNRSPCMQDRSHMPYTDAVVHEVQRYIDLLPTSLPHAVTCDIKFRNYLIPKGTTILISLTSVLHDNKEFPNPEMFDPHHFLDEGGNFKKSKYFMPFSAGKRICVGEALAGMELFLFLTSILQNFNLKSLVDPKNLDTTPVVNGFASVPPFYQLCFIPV
CYP2C9 inhib: blockers of cytochrome P450 2C9 activity – biochemical, luminescence, ADME assay, primary screen; CYP2C9 Supersomes, luciferin-H conversion; inhibition, % at 5 µM; actives 20% (n = 96,000); AID 777, 2007;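 active = blocking of liver enzyme CYP2C9 beyond about 50% at 5 µM, limit read from the data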
PLAP act: PLAP enzyme activators, biochemical, luminescence, HTS. Alkaline phosphatase, placental type (Homo sapiens), P05187. purified PLAP enzyme, luminescent substrate read-out; stronger effect = higher value. activation fold at 20 µM. actives 1.2% (n = 96,000). AID 696, 2007; in the data active = activation fold above about 2
Each line names hits and unclear results; the compound was inactive in the other large screens. In the library only some 31% were active in any assay of this set; here they are far more common.

COC(=O)c1cc2sc(Cl)cc2n1CC(=O)N1CCCc2ccccc21	CYP2C19 inhib 83, CYP2C9 inhib 73
COc1ccc(OC)c(C2C(C#N)=C(N)Oc3cc(N)ccc32)c1 (stereo unspecified)	CYP2C19 inhib 94, CYP2C9 inhib 92
CCC1(C)Cc2ccccc2-c2nc(NCCO)n(-c3ccc(C)cc3)c(=O)c21 (stereo unspecified)	CYP2C19 inhib 67.0
CCn1c(SCC(=O)Nc2ccc3c(c2)c2ccccc2n3CC)nnc1-c1cnccn1	CYP2C19 inhib 53.1
CC1CCCCN1S(=O)(=O)c1ccc(NC(=O)c2ccco2)cc1 (stereo unspecified)	CYP2C19 inhib 59.2, CYP2C9 inhib 72.2
COc1cc(NC2c3ccccc3C(=O)N2Cc2ccc3c(c2)OCO3)cc(OC)c1OC (stereo unspecified)	CYP2C19 inhib 98, CYP2C9 inhib 64
CCN(CC)C(=O)CN(Cc1ccccc1)S(=O)(=O)c1ccc(F)cc1	none
CC(C)(C)C(=O)NC1CCN(S(=O)(=O)c2cccc(C(F)(F)F)c2)CC1	CYP2C19 inhib 80.9
CNc1sc(C(=O)c2ccc(F)cc2)c(N)c1-c1nc2ccccc2s1	none
Clc1ccccc1-c1nnc2sc(-c3ccco3)nn12	CYP2C19 inhib 69.3
CCOC(=O)c1c(NC(=O)CN2CCOCC2)sc2c1CC(C)(C)OC2	CYP2C9 inhib 74
CCCc1nc(N)c(C#N)c(-c2cccnc2)c1CC	CYP2C19 inhib 61
CCn1c2ccccc2c2cc(NC(=O)CSc3nnc(-c4ccc(OC)cc4)n3N)ccc21	none
CC(C)C(NC(=O)C1CCCCC1)C(=O)NC1CCN(Cc2ccccc2)CC1 (stereo unspecified)	none
O=C(NC(=S)N1CCN(c2c(Cl)cccc2[N+](=O)[O-])CC1)c1cccs1	CYP2C9 inhib 78.3
CCOC(=O)C1=C(C)OC(N)=C(C#N)C1C1CCCCC1 (stereo unspecified)	CYP2C19 inhib 84.4
Cc1ccc(CNC(=O)CCCn2c(=O)[nH]c3ccccc3c2=O)cc1	none
O=C1c2ccccc2C(Nc2cccnc2)N1Cc1ccccc1 (stereo unspecified)	none
Cc1[nH]c2ccc(OCc3ccccc3)cc2c1CCN1C(=O)OC(C)(C)C1(C)O (stereo unspecified)	CYP2C19 inhib 51
CCCc1cc(=O)[nH]c(NCc2ccc(Cl)cc2)n1	none
Cc1ccc(NC(=O)N2CCC(NC(=O)C(C)(C)C)CC2)cc1	none
O=C(OC1CCc2ccccc2C1=O)c1ccccc1O (stereo unspecified)	CYP2C19 inhib 82, CYP2C9 inhib 90
O=C(O)CP(=O)(c1ccccc1)c1ccccc1	none
Fc1ccc2c(Cl)c(-c3nnc(-c4cccs4)o3)sc2c1	none
Cc1[nH]c2ccccc2c1C(=O)COC(=O)C1CC(=O)N(Cc2ccco2)C1 (stereo unspecified)	CYP2C19 inhib 56.3
C/C(Cl)=C/CSc1nnc2n(N)c(=O)c3ccccc3n12	none
CCOC(=O)C1=C(C)NC(C)=C(C(=O)OCC)C1C(=O)OCC(=O)N1CCc2ccccc21	CYP2C9 inhib 82
COc1ccc2nc(SCC(=O)/C(C#N)=C(\C)N)[nH]c2c1	none
Cc1ccc(Cl)cc1NC(=O)COC(=O)C1CCCC1	CYP2C19 inhib 95.5
C=CCNC(=O)c1onc(CSc2cccc(OC)c2)c1C(=O)O	CYP2C9 inhib 67
CC1(C)Cc2ccccc2-c2nc(NCCO)n(-c3ccccc3)c(=O)c21	CYP2C19 inhib 61.4
CS(=O)(=O)N(CC(=O)Nc1ccccc1C(=O)NCc1ccccc1)c1ccc2c(c1)OCCO2	CYP2C9 inhib 94
COC(=O)C(NNc1ccccc1)(NC(=O)c1cccc(F)c1)C(F)(F)F (stereo unspecified)	CYP2C19 inhib 83.1, CYP2C9 inhib 84.0
COc1ccc(NC(C)=O)cc1NC(=O)CSc1nc2ncccc2[nH]1	CYP2C9 inhib 55.6, PLAP act 2.4
CCOc1ccc(S(=O)(=O)N(CCO)CCO)cc1-c1nc2c(C(C)(C)C)nn(C)c2c(=O)[nH]1	CYP2C9 inhib 59
COc1ccc(C(=O)Nc2cc3c(cc2C#N)OCO3)cc1S(=O)(=O)NCc1ccco1	none
COc1cc(NC(=O)C2CCCCC2)c(OC)cc1NC(=O)c1ccco1	CYP2C19 inhib 62.1
O=C(CCN1C(=O)c2cccc3cccc(c23)C1=O)N1CCN(Cc2ccc3c(c2)OCO3)CC1	none
CC(C)Nc1nc(NC(C)C)nc(C(N)=O)n1	none
O=C(NCc1ccncc1)c1ccc(Cl)c(S(=O)(=O)N2CCOCC2)c1	CYP2C19 inhib 67.8, CYP2C9 inhib 81.9
Cc1ccccc1C(=O)N/N=C/c1ccc(OCC(=O)N2CCCCC2)cc1	none
CCn1c(-c2cc(-c3cccc(OC)c3)nc3ccccc23)n[nH]c1=S	CYP2C9 inhib 91 (no result: PLAP act)
CCOC(=O)c1sc(NC(=O)c2cc3n(n2)C(C(F)(F)F)CC(c2ccccc2)N3)c(C(=O)OCC)c1C (stereo unspecified)	none
CCN(CC)S(=O)(=O)c1ccc(-c2nnc(SCC(=O)N3c4ccccc4CC3C)o2)cc1 (stereo unspecified)	none
COc1ccc(Cl)cc1NC(=O)c1cccnc1	CYP2C9 act 2.6
Cc1cccc(Nc2nc(N)nc(CN3CCN(c4ccc(F)cc4)CC3)n2)c1	CYP2C19 inhib 55, CYP2C9 inhib 59
CS(=O)(=O)N(CC(=O)N1CCCCC1)C1CCCCC1	none
Cc1cccc(-c2c3c(=O)n(C)c(=O)n(C)c3cn2CC2CCCO2)c1 (stereo unspecified)	none
Cc1cc(C)nc(SCC(=O)Nc2ccc(Br)cn2)n1	CYP2C19 inhib 81.2
CC(C)C(c1nnnn1Cc1cccs1)N1CCN(c2ccccc2)CC1 (stereo unspecified)	none
COc1ccccc1N1CCN(C(=O)CSc2nnc(NC(=O)C3CCC3)s2)CC1	CYP2C19 inhib 51, CYP2C9 inhib 82
COc1cc(N2CCOCC2)ncn1	none
COc1ccc(S(=O)(=O)Nc2ccccc2OC)cc1C	CYP2C19 inhib 100, CYP2C9 act 2.9
CC(=O)NC(c1ccco1)c1ccc2cccnc2c1O (stereo unspecified)	PLAP act 2.7
CC(C)(CNS(=O)(=O)c1ccc(F)cc1)CNS(=O)(=O)c1ccc(F)cc1	none
CC(=O)NC1CC2CCCC(C1)N2S(=O)(=O)c1cccc(F)c1 (stereo unspecified)	none
CC1C(C#N)=C(N)OC2=C1C(=O)CCC2 (stereo unspecified)	none
Cc1onc(-c2ccccc2Cl)c1C(=O)Nc1cnn(Cc2ccccc2)c1	none
Cc1ccc(NC(=O)c2ccc(OC(=O)c3ccco3)cc2)cc1	none
C=C(C)CSc1nnc(-c2cccc(Cl)c2)n1N	CYP2C19 inhib 58
CC(C)(C)N1C(=O)Cc2c1nc(N)c1c(N)nc(N3CCCCC3CO)c(C#N)c21 (stereo unspecified)	CYP2C9 inhib 75
CCOC1(C(F)(F)F)NC(=O)N(Cc2ccc(OC)cc2)C1=O (stereo unspecified)	none
C=CCN=C(NC#N)SCC(=O)NCc1ccccc1	CYP2C19 inhib 51
COCCCNC(=O)C(=O)NCCCOC(C)C	none
NC(=O)c1c(NC(=O)c2ccco2)sc2c1CCC2	none
